A short description of assay [1]: growth inhibition of DIPG glioma cells, dose response, cell-based, SU-DIPG-XVII, MIPE5.0, CellTiter-Glo, qHTS (AID 1347060; cut-off not given, nearly all actives have AC50 up to about 26 µM;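 also: cells exposed to compound for 48 hours before viability readout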). To be noted: SU-DIPG-XVII viability, CellTiter-Glo ATP luminescence. A general note: Cellular ATP, detected with luciferase, serves as a proxy for viable cell number.
A short description of assay [2]: growth inhibition of DIPG glioma cells, dose response, cell-based, SU-DIPG-XIII, MIPE4.0, CellTiter-Glo, qHTS (AID 1347061; cut-off not given, nearly all actives have AC50 up to about 37 µM;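 also: cells exposed to compound for 48 hours before readout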). The following applies: SU-DIPG-XIII viability, CellTiter-Glo ATP luminescence.
Assay [3] in a line: growth inhibition of DIPG glioma cells, dose response, cell-based, JHH-DIPG-1, MIPE4.0, CellTiter-Glo, qHTS (AID 1347062; cut-off not given, nearly all actives have AC50 up to about 27 µM;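 also: cells exposed to compound for two days before readout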). The following applies: JHH-DIPG-1 viability, CellTiter-Glo ATP luminescence.
Assay [4] is described as follows: growth inhibition of DIPG glioma cells, dose response, cell-based, SU-DIPG-IV, MIPE4.0, CellTiter-Glo, qHTS (AID 1347063; cut-off not given, nearly all actives have AC50 up to about 30 µM;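 also: compound exposure lasted 48 hours before the viability readout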). The following applies: SU-DIPG-IV viability, CellTiter-Glo ATP luminescence.
Assay [5] in a line: growth inhibition of DIPG glioma cells, dose response, cell-based, SU-DIPG-XIII, MIPE5.0, CellTiter-Glo, qHTS (AID 1347064; cut-off not given, nearly all actives have AC50 up to about 23 µM;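 also: cells exposed to compound for 48 hours before the viability read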). The following applies: SU-DIPG-XIII viability, CellTiter-Glo ATP luminescence.
A short description of assay [6]: viability loss in pontine glioma line – cell-based, SU-DIPG-XXV, MIPE5.0, CellTiter-Glo, qHTS, dose response (AID 1347065; cut-off not given, nearly all actives have AC50 up to about 26 µM;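 also: cells exposed to compound for 48 hours before ATP readout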). The following applies: CellTiter-Glo ATP luminescence.
The nature of assay [7]: SU-DIPG-VI glioma cell viability, MIPE4.0 library, CellTiter-Glo luminescence, qHTS (AID 1347066; cut-off not given, nearly all actives have AC50 up to about 30 µM;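 also: cells exposed to compound for 48 hours before readout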). The following applies: CellTiter-Glo ATP luminescence.
Assay [8] is described as follows: JHH-DIPG-1 glioma cell viability, MIPE5.0 library, CellTiter-Glo luminescence, qHTS (AID 1347067; cut-off not given, nearly all actives have AC50 up to about 26 µM;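 also: cells exposed to compound for 48 hours before readout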). To be noted: JHH-DIPG-1 glioma viability, CellTiter-Glo ATP luminescence.
A short description of assay [9]: SU-DIPG-XXV glioma cell viability, MIPE5.0 library, qHTS (AID 1347068; cut-off not given, nearly all actives have IC50 up to about 30 µM;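 also: cells exposed to compound for 48 hours before viability readout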). (qHTS replaces the single test concentration by a dilution series.)
Assay [10] in a line: sensitizers of A549 cells to miR-34 induction, primary screen, imaging, A549 dox-inducible miR-34, nuclei and caspase counts (AID 1347080;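 active = compounds whose cell count with miR-34 switched on is under 0.7 times the count with it off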). The following applies: A549 miR-34 inducible, Hoechst nuclei count, 48 h.
Assay [11] can be described thus: survival rescue of mitochondrial mutant cells in low glucose, primary screen, MELAS cybrids, Rieske KO mouse fibroblasts, CellTiter-Glo (AID 1508586;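 active = mean z-score across replicates of 1.96 or higher in either the MELAS or the Rieske mutant cell line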;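 also: z relative to plate mean and SD of compound and empty wells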).
Assay [12] can be described thus: modifiers of HSF1 nuclear foci, imaging, Selleck Cancer Library (AID 1347162; in the data active = plate-normalised HSF1 focus index below about 0.46). To be noted: human cells, at 10 µM; SSMD: measured here: HSF1 foci SSMD mean; cell count: measured here: cell number; plate-normalised HSF1 focus index: stronger effect = lower value.
Assay [13] in a line: ovarian cancer cell viability with rucaparib, profiling panel, oncology-focused library, rucaparib conditional (AID 1508598). The following applies: patient-derived ovarian cancer cells, CellTiter-Glo viability, 144 h, stronger effect = lower value.
The mark [14] stands for this setting: stronger effect = lower value, cell number ratio, induced over uninduced.
Where [15] appears, read: measured here: relative caspase fold change +Dox/-Dox.
The mark [16] stands for this setting: measured here: total cells with miR-34 induction, stronger effect = lower value.
[17] abbreviates: measured here: total cells without miR-34 induction.
The mark [18] stands for this setting: MELAS cybrid survival, CellTiter-Glo 48 h, stronger effect = higher value.
Setting [19] is: Rieske KO mouse fibroblast survival, CellTiter-Glo 72 h.

Records with an inconclusive call do not appear. Calls of active or inactive are those of the source.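 The calls were made as follows, unless noted: active = normalized viability below 100% at a tested concentration; inactive = the rest.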

By AC50 is commonly meant the concentration at which the activity in the assay is half-maximal. The term IC50 denotes the concentration that gives 50% inhibition. As to `C=CC(=O)Nc1cccc(Oc2nc(Nc3ccc(N4CCN(C)CC4)cc3)ncc2Cl)c1`, the AC50 in assay [1] is 0.468 µM (active); in assay [2], 13.2 µM (active); in assay [3], 1.66 µM (active); in assay [4], 2.09 µM (active); in [5], 1.32 µM (active); in assay [6], 0.372 µM (active). The half-maximal activity concentration (AC50) was 18.7 µM (active) in [7] and 1.18 µM (active) in [8]. Also, the IC50 in [9] is 0.525 µM (active). The fold change in [10] (setting [14]) was 0.981 (inactive); in [10] (setting [15]), 0.779. The cell count amounted to 1580 in assay [10] (setting [16]) and 1610 in assay [10] (setting [17]). Further, the z-score in assay [11] (setting [18]) is 1.07 (inactive); in [11] (setting [19]) it was 0.326.

In the case of `NC(=NCCCCCCN=C(N)N=C(N)Nc1ccc(Cl)cc1)N=C(N)Nc1ccc(Cl)cc1`, the AC50 is 9.34 µM (active) in [1]; 4.18 µM (active) in assay [2]; 14.8 µM (active) in [3]; 18.7 µM (active) in assay [4]; 8.33 µM (active) in assay [5]; 9.34 µM (active) in assay [6]. The AC50 in assay [7] is 13.2 µM (active); in assay [8] it was 11.8 µM (active). Besides, the half-maximal inhibitory concentration (IC50) in [9] was 14.8 µM (active). The fold change in [10] (setting [14]) is 0.848 (inactive); in [10] (setting [15]), 0.439. Further, the cell count in [10] (setting [16]) stood at 1370; in [10] (setting [17]), 1620. Further, the z-score in [11] (setting [18]) was -0.252 (inactive); in [11] (setting [19]), 0.00983.

For `COc1cc2c(Oc3ccc(NC(=O)C4(C(=O)Nc5ccc(F)cc5)CC4)cc3F)ccnc2cc1OCCCN1CCOCC1`, the AC50 is 2.63 µM (active) in assay [1]; 8.33 µM (active) in assay [2]; 18.7 µM (active) in assay [3]; 6.62 µM (active) in assay [4]; 3.72 µM (active) in [5]; 1.32 µM (active) in assay [6]. Besides, the concentration at half-maximal activity (AC50) was 11.8 µM (active) in assay [7] and 5.9 µM (active) in assay [8]. In addition, the concentration for half-maximal inhibition (IC50) in assay [9] was 3.72 µM (active). For the same compound, the fold change in [10] (setting [14]) was 1.06 (inactive); in assay [10] (setting [15]) it was 0.77. Also, the figures for the cell count in [10] (setting [16]) and in assay [10] (setting [17]) were 1060 and 992, respectively. For the same compound, the z-score was 2.58 (active) in assay [11] (setting [18]) and 0.0525 in assay [11] (setting [19]).

By viability is commonly meant a read-out of living cells in per cent, often relative to untreated cells. Take `NC(=O)Nc1cc(-c2cccc(F)c2)sc1C(=O)N[C@H]1CCCNC1`: the AC50 in [1] was 1.48 µM (active); in assay [2], 20.9 µM (active); in assay [3], 0.526 µM (active); in assay [4], 5.9 µM (active); in assay [5], 2.09 µM (active); in assay [6], 1.18 µM (active). Further, the concentration at half-maximal activity (AC50) in [7] was 18.7 µM (active); in [8], 3.32 µM (active). Also, the IC50 in [9] is 2.95 µM (active). In assay [12], this compound showed an SSMD of -1.43. For the same compound, in assay [12], the cell count was 7360. In addition, in assay [12], the plate-normalised HSF1 focus index was 0.95 (inactive). The viability in assay [13] (at 0.000305 µM, OCI-C5x cells, with rucaparib 10 µM, 100% = cells with rucaparib alone) was 130% (inactive); in assay [13] (at 0.000305 µM, OCI-C5x cells, without rucaparib), 94.3% (active); in [13] (at 0.000305 µM, OCI-P5x cells, with rucaparib 20 µM, 100% = cells with rucaparib alone), 76% (active); in [13] (at 0.000305 µM, OCI-P5x cells, without rucaparib), 79.5% (active); in assay [13] (at 0.00122 µM, OCI-C5x cells, with rucaparib 10 µM, 100% = cells with rucaparib alone), 134% (inactive); in [13] (at 0.00122 µM, OCI-C5x cells, without rucaparib) it was 97.4% (active). Further, the viability is 73.7% (active) in assay [13] (at 0.00122 µM, OCI-P5x cells, with rucaparib 20 µM, 100% = cells with rucaparib alone); 86.4% (active) in assay [13] (at 0.00122 µM, OCI-P5x cells, without rucaparib); 117% (inactive) in [13] (at 0.00488 µM, OCI-C5x cells, with rucaparib 10 µM, 100% = cells with rucaparib alone); 97.4% (active) in assay [13] (at 0.00488 µM, OCI-C5x cells, without rucaparib); 56.6% (active) in [13] (at 0.00488 µM, OCI-P5x cells, with rucaparib 20 µM, 100% = cells with rucaparib alone); 87.5% (active) in [13] (at 0.00488 µM, OCI-P5x cells, without rucaparib). Also, the viability was 108% (inactive) in [13] (at 0.0195 µM, OCI-C5x cells, with rucaparib 10 µM, 100% = cells with rucaparib alone); 81.6% (active) in assay [13] (at 0.0195 µM, OCI-C5x cells, without rucaparib); 55.1% (active) in assay [13] (at 0.0195 µM, OCI-P5x cells, with rucaparib 20 µM, 100% = cells with rucaparib alone); 90.2% (active) in assay [13] (at 0.0195 µM, OCI-P5x cells, without rucaparib); 81.1% (active) in [13] (at 0.0781 µM, OCI-C5x cells, with rucaparib 10 µM, 100% = cells with rucaparib alone); 53.1% (active) in [13] (at 0.0781 µM, OCI-C5x cells, without rucaparib). The viability in assay [13] (at 0.0781 µM, OCI-P5x cells, with rucaparib 20 µM, 100% = cells with rucaparib alone) was 44.5% (active); in assay [13] (at 0.0781 µM, OCI-P5x cells, without rucaparib), 73.5% (active); in assay [13] (at 0.313 µM, OCI-C5x cells, with rucaparib 10 µM, 100% = cells with rucaparib alone), 48% (active); in [13] (at 0.313 µM, OCI-C5x cells, without rucaparib), 30.6% (active); in assay [13] (at 0.313 µM, OCI-P5x cells, with rucaparib 20 µM, 100% = cells with rucaparib alone) it was 26% (active); in [13] (at 0.313 µM, OCI-P5x cells, without rucaparib), 21.6% (active). Further, the viability in assay [13] (at 1.25 µM, OCI-C5x cells, with rucaparib 10 µM, 100% = cells with rucaparib alone) is 33.5% (active); in [13] (at 1.25 µM, OCI-C5x cells, without rucaparib), 20% (active); in assay [13] (at 1.25 µM, OCI-P5x cells, with rucaparib 20 µM, 100% = cells with rucaparib alone), 13.7% (active); in assay [13] (at 1.25 µM, OCI-P5x cells, without rucaparib), 9.05% (active); in [13] (at 5 µM, OCI-C5x cells, with rucaparib 10 µM, 100% = cells with rucaparib alone), 13% (active); in assay [13] (at 5 µM, OCI-C5x cells, without rucaparib) it was 8.94% (active). Further, the viability is 6.86% (active) in [13] (at 5 µM, OCI-P5x cells, with rucaparib 20 µM, 100% = cells with rucaparib alone) and 3.71% (active) in [13] (at 5 µM, OCI-P5x cells, without rucaparib).

Values taken from PubChem BioAssay.
